Screening data from PubChem.
Only some compounds are listed: those with a hit (about 2.3% of all), similar ones and a draw of the others.
GLP1R ag: agonists of human GLP-1 receptor; P43220; HEK293 GLP-1R CRE-luciferase, luminescence, 4-6 h; cells express a hypersensitive GLP-1R form; Potency, µM (top dose mostly 45.6 µM), inactives show at the highest dose activation, hits mostly activators; 0.007% of 380,000 active; AID 624172; also: % of control where 0% means no effect
GLS inh: inhibitors of human glutaminase (GLS). O94925. AID 624170. GLS enzymatic activity, qHTS titration. 0.21% of 410,000 active. Potency, µM (series often up to 45.5 µM), for the others: at the highest dose activity change, negative = inhibition, most hits filed as inhibitors; also: % is scaled to controls: 0 for no effect and ±100 for the full control effect
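hKGA in 45 mM KH2PO4 pH 8.2, 0.02% Tween-20 with pin-transferred compounds; 1 mM L-glutamine (stock) plus glutamate oxidase/HRP/Amplex Red coupling added. Fluorescence read initially and after 30 min at RT.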
12-LOX inh: blocks human arachidonate 12S-lipoxygenase; P18054; purified 12hLO, xylenol orange hydroperoxide absorbance; Potency, µM (titrated, usually from 108 µM), for inactives: at the highest dose activity change, negative = inhibition, most hits filed as inhibitors; 1.1% of 580,000 active; AID 1671190; also: % is scaled to controls: 0 for no effect and ±100 for the full control effect
Target sequence (P18054 whole entry, looked up): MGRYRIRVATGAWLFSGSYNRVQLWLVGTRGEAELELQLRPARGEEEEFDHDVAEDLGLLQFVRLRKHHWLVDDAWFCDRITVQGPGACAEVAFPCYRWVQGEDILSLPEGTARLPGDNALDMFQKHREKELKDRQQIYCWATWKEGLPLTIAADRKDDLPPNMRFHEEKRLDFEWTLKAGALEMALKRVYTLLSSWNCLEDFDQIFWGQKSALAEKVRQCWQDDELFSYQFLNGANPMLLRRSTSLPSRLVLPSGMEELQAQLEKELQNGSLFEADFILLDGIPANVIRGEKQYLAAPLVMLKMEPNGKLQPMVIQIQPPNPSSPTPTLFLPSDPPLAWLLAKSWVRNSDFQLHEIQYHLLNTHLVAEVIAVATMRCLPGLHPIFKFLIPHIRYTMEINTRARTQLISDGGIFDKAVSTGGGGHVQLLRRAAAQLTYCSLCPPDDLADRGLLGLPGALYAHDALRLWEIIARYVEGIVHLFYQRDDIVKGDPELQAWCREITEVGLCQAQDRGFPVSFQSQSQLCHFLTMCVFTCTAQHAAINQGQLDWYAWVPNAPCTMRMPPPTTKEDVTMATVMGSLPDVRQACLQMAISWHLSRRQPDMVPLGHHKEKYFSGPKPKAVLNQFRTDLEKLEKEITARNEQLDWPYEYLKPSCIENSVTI
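Hydroperoxide product was detected by ferrous iron/xylenol orange as the 573 to 405 nm absorbance ratio. Arachidonic acid at 40 uM (final) was turned over for 30 min at room temperature by 150 nM human 12hLO, pH 7.0 Hepes buffer, after 15 min compound preincubation.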
GLP-1R inv ag: inverse agonists of human GLP-1 receptor; P43220; Potency, µM (doses to about 38.3 µM), without a hit: top-dose activity change, negative = inhibition, hits mostly inhibitors; 1.6% of 410,000 active; HEK293 GLP-1R CRE-luciferase, luminescence, 24 h; GLP-1R form is constitutively active; also: % is scaled to controls: 0 for no effect and ±100 for the full control effect; nearly all actives have a fitted effect of over 55% in size
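Constitutively active GLP-1R drives a cAMP-responsive luciferase in stably transfected HEK293 cells; test compounds are added after overnight (12 h) attachment and left 24 hr, and signal loss in luminescence marks inhibition.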
PTHR1 ag: agonists of human PTHR1 parathyroid hormone receptor; Potency, µM (highest dose often 115 µM), without a hit: at the top dose activation, hits mostly activators; Q03431; HEK293 GP2 PTHR1 cells, GloSensor cAMP luminescence, 1 h; 0.075% of 410,000 active; also: nearly all actives have a fitted effect of over 55% in size
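HEK-293-derived GP2 cells expressing PTHR1 and a GloSensor cAMP reporter, 3,000/well, plated overnight, given luciferin plus IBMX (each 0.5 mM as added) for 1 h at 37 °C, then compound for 1 h at 37 °C. Luminescence was read after 15 min at room temperature.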
Glioma ERSR ind: induces the endoplasmic reticulum stress response in human glioma cells. 0.02% of 420,000 active. U87-MG GRP78 promoter luciferase reporter, 16 h. Potency, µM, inactives show top-dose activation, hits mostly activators; also: series mostly up to about 76 µM; % of control where 0% means no effect; nearly all actives have a fitted effect of over 35% in size
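ERSR induction read as luciferase luminescence (Bright-Glo, 10 min at room temperature) in stably transfected human U87-MG glioma cells exposed to compounds for 16 h, using GRP78 as sensor.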
* = called active by the depositor; i = inactive; ? = inconclusive; · = not tested or not shown; [ ] = remark or other dose. Calls follow the shape of the dose curve; as a rule, active = well fitted curve in the direction sought with a large enough effect; inconclusive = small, poorly fitted or top-dose-only effect, or another doubt; inactive = no such curve, though single readings can be large; an effect the other way counts as inactive or inconclusive. Potency is read from the fitted curve at half-maximal effect.

SMILES	GLP1R ag	GLS inh	12-LOX inh	GLP-1R inv ag	PTHR1 ag	Glioma ERSR ind
COc1cc(/C=N/NC(=O)NC23CC4CC(CC(C4)C2)C3)ccc1O	?	7.94µM*	?	?	-21.2%	-0.6%
Cc1ccccc1-c1cc2nc(Nc3ccc(F)cc3)n(C)c(=O)c2s1	14.0%	3.7%	?	-29.9%	-18.3%	-0.9%
CC1=C(C(=O)OC2CCCCC2)C(c2ccc(O)cc2)C2=C(CC(C)(C)CC2=O)N1 (stereo unspecified)	·	·	-29.1%	·	·	·
Cc1cccc(NC(=O)c2cc(-c3ccc(C)o3)nc3ccccc23)c1	·	·	10µM*	·	·	·
COc1ccc(CN2CCC(CNS(=O)(=O)c3cccc(C(F)(F)F)c3)CC2)cc1	5.5%	-18.6%	1.8%	11.2µM*	-66.1%	-4.1%
COc1ccccc1C=NN=C(NN=Cc1ccccc1OC)NN=Cc1ccccc1OC	-7.4%	15.4%	?	2.24µM*	i	-0.6%
CCN(CC)C1CCN(C(=O)c2cc(COc3ccccc3SC)on2)C1 (stereo unspecified)	-0.7%	2.6%	?	7.08µM*	i	6.5%
O=C(Nc1cc(F)ccc1F)c1cnc(N2CCCCC2)c2ccccc12	·	·	-15.7%	·	·	·
Cc1cc(OCCNCCO)cc(C)c1Cl	-0.2%	11.7%	0.0%	8.91µM*	-15.0%[57.5 µM]	-5.1%
CC(C)OC(=O)c1ccc2cc(C(=O)OC(C)C)ccc2c1	·	·	-27.3%	·	·	·
CCCCc1oc2ccccc2c1C(=O)c1cc(I)c(N(CC)CCOCC)c(I)c1	·	·	·	·	·	-6.1%
Cc1ccc(NC(=O)CSC2=NC(C)(C)N=C2c2ccc(Cl)cc2)cc1C	·	·	-10.3%	·	·	·
COc1ccc(-c2ccc(CCC(=O)O)n2Cc2ccco2)cc1	1.5%	-6.1%	?	20.3%	i	-1.3%
O=c1c(=O)n(O)c2ccccc2n1O	-0.9%	12.6µM*	-15.2%	6.8%	i	-4.5%
COc1ccccc1NC(=O)COc1nc(CC(C)C)c2c(c1C#N)CCCC2	·	·	3.3%	·	·	·
CCC1=NN(C(=O)c2ccc([N+](=O)[O-])cc2)C(O)(c2ccccc2)C1 (stereo unspecified)	10.7%	4.8%	?	0.794µM*	-25.9%	-6.2%
CC(=O)CCc1oc2ccc(C)cc2c1-c1ccc(C)o1	13.8%	-9.2%	?	?	-50.0%	-0.1%
CCC(=O)N1CCN(c2nc3c(s2)CC(C(=O)Nc2ccc(OC)cc2)CC3)CC1 (stereo unspecified)	·	·	24.9%	·	·	·
CN(C)S(=O)(=O)N1CC=C(c2c[nH]c3ccccc23)CC1	·	·	17.8µM*	·	·	·
CN(C)CCCn1c(=O)n(CCc2ccccc2)c(=O)c2c3c(sc21)CCCCC3	10.7%	-8.2%	137.4%	?	-17.2%	-3.4%
CCOC(=O)c1ccc(Nc2nc(-c3cccnc3)nc3ccccc23)cc1	4.4%	0.6%	-13.4%	8.91µM*	-9.1%[57.5 µM]	-2.2%
O=C(NCCCNC(=O)c1c(F)cccc1F)c1c(F)cccc1F	-2.4%	-9.2%	1.0%	14.6%	-65.1%	-2.6%
CNCc1ccc(-c2ccc(Br)cc2)o1	·	·	28.2µM*	·	·	·
O=C(CN1C(=O)NC(c2ccc(Cl)cc2)C2=C1COC2=O)Nc1ccc(Br)cc1F (stereo unspecified)	·	·	4.47µM*	·	·	·
Cc1ccc(-c2nc3cccc(C)c3nc2-c2ccc(C)cc2)cc1	·	·	-2.5%	·	·	·
SMILES	GLP1R ag	GLS inh	12-LOX inh	GLP-1R inv ag	PTHR1 ag	Glioma ERSR ind
CCCCNCc1ccc(-c2ccccc2F)o1	·	·	2.7%	·	·	·
CN1CCN(C2CN(Cc3cn(Cc4ccc(Cl)cc4)nn3)S(=O)(=O)C2)CC1 (stereo unspecified)	13.3%	4.1%	28.2µM*	9.4%	i	·
CC1CCN(C(=O)CCSc2nc(-c3ccc4c(c3)OCO4)cc(C(F)(F)F)n2)CC1	·	·	-2.8%	·	·	·
CCOC(=O)c1sc(NC(=S)NC(=O)C23CC4CC(CC(C4)C2)C3)cc1C	-0.1%	6.1%	35.5µM*	-2.9%	i	-2.8%
C=CC(=O)N1C/C(=C/c2ccccc2)C(=O)/C(=C\c2ccccc2)C1	-18.6%	5.1%	-18.4%	4.47µM*	-47.1%	-13.8%
CCCCN(S(=O)(=O)c1ccccc1)S(=O)(=O)c1ccccc1	17.9%	-5.4%	25.8%	10µM*	-17.7%	-0.9%
CC1(C(=O)NCc2cccc(C(F)(F)F)c2)CCN1C1Cc2ccccc2C1 (stereo unspecified)	27.8%	3.6%	-0.1%	12.6µM*	-7.0%	3.0%
CCCOc1ccc2c(-c3ccccc3)cc(=O)oc2c1	·	·	-9.8%	·	·	·
C/C(CCc1oc2ccc(Br)cc2c1-c1ccc(C)o1)=N\O	·	·	11.2µM*	·	·	·
Cn1c(CC(=O)Nc2cccc(C(F)(F)F)c2)nnc1SCC(=O)c1ccc(C#N)cc1	·	·	17.1%	·	·	·
Nc1nccnc1C(=O)NCCc1ccccc1C(F)(F)F	·	·	-1.0%	·	·	·
O=C(C1CCCN(Cc2ccccc2[N+](=O)[O-])C1)N1CCCCC1 (stereo unspecified)	1.6%	0.2%	2µM*	5.0%	-14.6%	-3.2%
O=c1c2cc(C(F)(F)F)ccc2sn1-c1ccccc1	-3.6%	11.2µM*	-71.3%	2.4%	-55.1%	2.3%
CC(=O)N1CCc2cc(NC(C)C(=O)Nc3ccc(OC(F)F)cc3)ccc21 (stereo unspecified)	·	·	27.6%	·	·	·
CCNC(=O)C(C)NC(=O)c1cc(C(C)C)nc2c1cnn2C(C)C (stereo unspecified)	·	·	-1.2%	·	·	·
O=C(CSCc1cnn(-c2ccccc2)c1-n1cccc1)NCc1ccccc1F	·	-11.9%	-22.4%	12.6µM*	-79.3%	-1.4%
COc1ccc(C(O)(c2ccccc2OC)C(CN2CCOCC2)c2ccccc2)cc1 (stereo unspecified)	1.3%	-12.5%	-7.1%	10µM*	-28.2%	-5.0%
Cn1cccc1C1CCCN1Cc1nnc(-c2ccccc2)o1 (stereo unspecified)	·	·	-29.5%	·	·	·
COc1ccc(-c2nc3c(C)cc(Br)cn3c2Cc2ccsc2)cc1OC	33.5%	3.8%	-26.9%	-18.9%	-7.5%	-3.2%
COc1ccc(C2Cn3nnc(C(=O)N4CCN(C(=O)c5ccc(F)cc5)CC4)c3CO2)cc1 (stereo unspecified)	·	·	-4.3%	·	·	·
Cc1c(C)n(CCc2ccccc2)c2ncnc(NCCCN(C)C)c12	0.5%	14.7%	1.9%	2µM*	i	3.9%
C/C(=N\NC(=S)NC(C)C)c1ccccc1OC(F)F	10.5%	0.3%	-171.5%	?	-2.2%	-7.0%
N#C/C(=C/c1ccc(Sc2nc3ccccc3[nH]2)o1)c1cccc(Br)c1	-4.6%	-12.1%	0.0%	10µM*	-21.9%	-3.7%
CNCc1ccc(-c2ccc(Cl)cc2)o1	·	·	-27.0%	·	·	·
